# Source: article PMC4336329 (PLoS ONE, 2015)
# In all, about 310,000 compounds went through this assay and about 14,000 (4.5%) showed an effect of 50% or more. The effect is printed as a negative number. For the sample, strong results were picked, then their nearest neighbours and some compounds at random.
# Biological target: human ether-à-go-go-related gene (hERG) potassium channel (human, UniProt Q12809)
# Experiment: primary screen, population patch clamp on CHO cells stably expressing hERG; higher = less effect of the substance
# 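Further: peak tail current of the secondary pulse compared with the same well before compound.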
# Chain of human ether-à-go-go-related gene (hERG) potassium channel (Q12809 whole entry, looked up): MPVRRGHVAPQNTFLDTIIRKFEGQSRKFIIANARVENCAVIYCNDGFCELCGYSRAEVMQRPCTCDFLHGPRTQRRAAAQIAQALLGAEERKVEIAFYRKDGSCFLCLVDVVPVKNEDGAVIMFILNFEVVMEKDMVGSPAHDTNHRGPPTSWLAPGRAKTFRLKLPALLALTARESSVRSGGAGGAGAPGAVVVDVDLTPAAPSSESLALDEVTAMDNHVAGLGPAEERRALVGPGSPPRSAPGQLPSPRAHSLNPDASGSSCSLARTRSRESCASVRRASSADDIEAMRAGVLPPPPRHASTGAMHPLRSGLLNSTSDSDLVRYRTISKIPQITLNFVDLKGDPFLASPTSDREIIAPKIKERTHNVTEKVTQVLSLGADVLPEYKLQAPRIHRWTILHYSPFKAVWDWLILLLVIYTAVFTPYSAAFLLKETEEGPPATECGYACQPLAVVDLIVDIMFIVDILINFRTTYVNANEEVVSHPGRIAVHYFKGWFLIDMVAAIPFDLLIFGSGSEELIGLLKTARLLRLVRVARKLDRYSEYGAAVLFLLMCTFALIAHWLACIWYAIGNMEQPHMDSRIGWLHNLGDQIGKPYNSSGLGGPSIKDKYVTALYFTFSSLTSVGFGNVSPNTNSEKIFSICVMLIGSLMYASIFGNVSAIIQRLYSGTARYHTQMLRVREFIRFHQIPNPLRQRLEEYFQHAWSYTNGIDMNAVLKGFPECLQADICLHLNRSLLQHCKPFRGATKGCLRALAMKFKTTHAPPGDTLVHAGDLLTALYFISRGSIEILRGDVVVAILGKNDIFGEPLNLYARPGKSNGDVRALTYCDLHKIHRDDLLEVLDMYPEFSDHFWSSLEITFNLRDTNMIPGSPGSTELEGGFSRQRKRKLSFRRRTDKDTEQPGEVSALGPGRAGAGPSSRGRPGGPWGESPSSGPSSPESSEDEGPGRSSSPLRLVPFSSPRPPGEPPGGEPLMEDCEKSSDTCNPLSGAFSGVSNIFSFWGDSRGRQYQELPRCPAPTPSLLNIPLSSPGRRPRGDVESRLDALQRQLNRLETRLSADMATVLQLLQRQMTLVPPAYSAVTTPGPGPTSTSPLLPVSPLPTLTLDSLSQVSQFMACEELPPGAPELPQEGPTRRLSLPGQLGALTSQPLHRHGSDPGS
row,SMILES,"hERG current change (%, negative = inhibition) at 10uM"
1,COc1cc(OC)cc(C(=O)NCCCN2CCN(CCCNC(=O)c3cc(OC)cc(OC)c3)CC2)c1,-48.8%
2,S=C(NCc1cccs1)Nc1ccccc1Cl,9.58%
3,CSc1ccccc1OCc1cc(C(=O)N2CCCC(C)C2)no1 (stereo not drawn),-0.622%
4,CC(C)N1CCN(Cc2ccncc2)CC1CCO (stereo not drawn),4.5%
5,N#Cc1ccccc1NC(=S)NC(=O)c1cccnc1,13.7%
6,CCc1nc(N2CCN(C(=O)c3ccco3)CC2)c2c3c(sc2n1)CCCC3,-65.3%
7,Cc1ccc(N2CCN(C(=O)c3cccc([N+](=O)[O-])c3)CC2)cc1Cl,-19.1%
8,O=C(Cn1nc(-c2ccc(F)cc2)ccc1=O)Nc1ccc2c(c1)OCCO2,-0.525%
9,COc1ccc(CCNC(=S)N2CCN(S(=O)(=O)c3ccccc3F)CC2)cc1,-3.68%
10,Cc1cccc2[nH]c(CN(C)Cc3nc(CC4CC4)no3)nc12,-11.8%
11,CCCCN(C(=O)c1ccc2c(c1)OCCO2)c1c(N)n(CC(C)C)c(=O)[nH]c1=O,-11.7%
12,CN1C(=O)C(CC(=O)Nc2ccccc2F)N(NC(=O)c2ccc(Br)cc2)C1=S (stereo not drawn),6.5%
13,CC1(C)CC(N2CCN(C(c3ccccc3)c3ccccc3)CC2)=CC(=[N+]2CCCCC2)C1.[I-],-72.1%
14,COc1ccccc1C(=O)NNC1=NS(=O)(=O)c2ccccc21,20.3%
15,Cl.O=C(CCN1CCc2ccccc2C(c2ccccc2)C1)c1ccc2c(c1)OCCO2 (stereo not drawn),-0.525%
16,N#Cc1cc([N+](=O)[O-])ccc1NC(=O)CSc1n[nH]c(=O)n1C1CC1,1.42%
17,Cn1ncc(Cl)c1C(=O)N/N=C/c1cccc(OC2CSC2)c1,8.77%
18,O=C(Cc1cccs1)N1CCC(c2nc3c(nnn3Cc3ccccc3)c(=O)[nH]2)CC1,-56%
19,COc1ccc2c(=O)c3c(=O)n(CCc4ccccc4)c(C(C)C)nc3oc2c1,5.79%
20,COC(=O)CN1C(=S)N(C)C(=O)/C1=C/c1cccs1,5.21%
21,Cn1c(=O)c([N+](=O)[O-])c(NCC2CCCO2)c2ccccc21 (stereo not drawn),0.511%

row,SMILES,"hERG current change (%, negative = inhibition) at 10uM"
1,Cl.c1ccc(Cn2nnnc2CN2CCCC2)cc1,2.31%
2,CCOC(=O)C1(Cc2cccc(F)c2)CCN(Cc2c(C)nn(CC)c2C)CC1,-41.4%
3,CCOCCCNC(=O)c1cc2c(-c3ccc(Cl)cc3)nn(C)c2s1,9.31%
4,CCN1CCCc2cc(CN(CCN3CCOCC3)C(=S)Nc3ccc(C)cc3)ccc21,-8.41%
5,CC(C)OC(=O)NCCOC(=O)Nc1ccccc1Cl,21.6%
6,COc1ccc([C@H]2/C=C\CN(C(=O)CC(C)(C)C)[C@@H](C)C(=O)N2Cc2ccc(F)cc2)cc1,-17.4%
7,O=C(CN(c1ccccc1)S(=O)(=O)c1ccccc1[N+](=O)[O-])Nc1cccnc1,-21.1%
8,COc1ccc(OCC(=O)Nc2ccc3c(c2)nc(CCN2CCCCC2)n3C)cc1,-65.5%
9,COC(=O)C1=C(C)Nc2ncnn2C1c1ccco1 (stereo not drawn),6.44%
10,COCCn1c(=O)c2c(nc3n2CC(C)CN3Cc2ccccc2)n(C)c1=O (stereo not drawn),-47.6%
11,CCN(CC)C(=O)C1CCCN(c2ccc([N+](=O)[O-])cc2/C=N/NC(=O)c2cccc(O)c2)C1 (stereo not drawn),-16.9%
12,CCCCCC(=O)Nc1cc(N(C)C)nc2ccccc12,-74.9%
13,O=C(NCCCn1ccnc1)/C(=C\c1cccnc1)NC(=O)c1ccccc1F,-17.7%
14,O=C(CN1CCN(Cc2ccccc2Cl)C1=O)NCc1cccnc1,-1.97%
15,COc1ccc(OC)c(NC(=O)CSc2nnc(-c3ccco3)o2)c1,-15.7%
16,COc1ccccc1CNC(=O)CCC(=O)N1CCOc2ccc(Cl)cc21,-5.43%
17,Cc1cc(C)n2c(Br)c(CN3CC4CC(C3)c3cccc(=O)n3C4)nc2n1 (stereo not drawn),0.651%
18,O=C1CSC(c2cccnc2)N1c1ccccc1 (stereo not drawn),13%
19,O=C(CN1C(=O)NC2(CCCC2)C1=O)N1CCN(C(=O)c2ccco2)CC1,4.41%
20,Cc1c(C(=O)N(Cc2ccccc2)Cc2cccs2)cnn1-c1ccc(Cl)cc1,-3.32%
21,CCOC(=O)c1c(N)nn(C(=O)C(C)C)c1-c1ccc(OC)cc1,22.1%

row,SMILES,"hERG current change (%, negative = inhibition) at 10uM"
1,CCCOc1ccc(C(O)(CCC)CCN2CCCCC2)cc1 (stereo not drawn),-56.1%
2,COc1ccc(N2CCN(C3CCCN(Cc4cccc(C(C)=O)c4)C3)CC2)cc1 (stereo not drawn),-30.2%
3,CCCNC(=O)C1(CC2CC(c3ccccc3)=NO2)CCN(C(=O)CCCCCBr)CC1 (stereo not drawn),-50%
4,Cc1csc2nc(COC(=O)c3cccc(N(C)C)c3)cc(=O)n12,-32.5%
5,CCOC(=O)c1cc2sccc2n1CC(=O)N1CCN(C(=O)c2ccco2)CC1,-48.2%
6,CC(C)N1CCN(Cc2ccc3c(c2)Cc2ccccc2-3)CC1CCO (stereo not drawn),-52.4%
7,Cc1ccc(S(=O)(=O)N2CCN(C(=O)c3ccc(N4CCCCC4)c([N+](=O)[O-])c3)CC2)cc1,-10.2%
8,COc1ccc(N2CCN(CCCNC(=O)C3CCCN(S(=O)(=O)c4c(C)n[nH]c4C)C3)CC2)cc1 (stereo not drawn),8.03%
9,CCCCN(CC)CCNC(=O)c1cc2c(-c3ccccc3F)nn(C)c2s1,-66.7%
10,CC(=O)Oc1ccc(C2OC(=O)c3ccccc3N2C(C)=O)cc1 (stereo not drawn),1.12%
11,O=S(=O)(NCC(c1ccco1)N1CCN(c2ccc(F)cc2)CC1)c1ccc(F)cc1 (stereo not drawn),-0.721%
12,C/C(=N\NC(=O)C1CCCN(S(=O)(=O)c2ccccc2)C1)c1ccccn1 (stereo not drawn),-20.8%
13,N=c1c2c3c(sc2nc2n1CCC2)CCCC3,-28.9%
14,O=[N+]([O-])c1cccc(CN2CCN(c3cccc4[nH]ccc34)CC2)c1,-7.67%
15,Cc1cc(C)n2cc(CSc3nnnn3-c3ccccc3C)nc2n1,-58.3%
16,Cc1c(C(=O)Nc2nnc(C(F)(F)F)s2)oc2ccccc12,13.1%
17,COc1ccc(NC(=O)CSCC(=O)N2CCN(C(=O)c3ccco3)CC2)cc1,-55.1%
18,COc1cc(OC)cc(C(=O)NCC(=O)OC2CCCCC2=O)c1 (stereo not drawn),-27.6%
19,CC(=O)N1c2ccc(S(=O)(=O)N3CCCC(C(=O)NCc4ccccc4)C3)cc2CC1C (stereo not drawn),13.7%
20,CCCCCCOc1ccc(/C(C)=N/NC2=NCCN2)cc1,-19.9%
21,CCOC(=O)C(NCc1ccc2c(c1)OCO2)(NC(=O)CC)C(F)(F)F (stereo not drawn),14.3%
